Where “and” joins values, the source holds several entries; their conditions need not be identical. Identical values can stand only once. Inconclusive results are not listed. A call without a number means that no potency is given here. Unmarked numbers belong to inactive results. Calls of active or inactive are those of the source. Calls come from the whole dose curve; as a rule, active = well fitted cell-killing curve with a large enough effect; inconclusive = small, poorly fitted or top-dose-only effect, or effect the other way; inactive = no such curve, though single readings can be large or run the other way.
Assays:
[1] = Viability qHTS for spleen associated tyrosine kinase inhibitor (SYKi) naive MV4-11 cells (AID 1963823); settings: MV4-11 AML viability, CellTiter-Glo luminescence, 72 h; series mostly up to 45 µM; note: nearly all actives have a fitted effect of over 40% in size
Outline: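 qHTS, SYK inhibitor-naive MV4-11; 500 cells/well; 72 hr compound exposure, 37 C; CellTiter-Glo added, 10 min RT; luminescence read.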

[2] = Viability qHTS for spleen associated tyrosine kinase inhibitor (SYKi) drug resistant MV4-11 cells (AID 1963824); settings: SYKi-resistant MV4-11 viability, CellTiter-Glo, 72 h; series mostly up to 45 µM; note: nearly all actives have a fitted effect of over 35% in size
Outline: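 SYK inhibitor-resistant MV4-11 AML cells, 500 per well, added to predispensed compounds and incubated 72 hr at 37 C, 5% CO2. Viability measured by CellTiter-Glo luminescence after 10 min at room temperature.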
Potency is the fitted concentration of half-maximal effect.

SMILES	Potency [1]	Potency [2]	viability (% of control) [1]	viability, % of control [2]
Cc1c(C(=O)NCc2cccnc2)nn(-c2ccc(Cl)cc2Cl)c1-c1ccc(Cl)cc1	inactive	inactive		
CC(=O)c1c(O)cc2c(c1C)C(=O)CC(O)C2 (centres undefined)	inactive	inactive		
C[C@@H]1CC[C@@]2(OC1)O[C@H]1C[C@H]3[C@@H]4CC=C5C[C@@H](O)CC[C@]5(C)[C@H]4CC[C@]3(C)[C@H]1[C@@H]2C	inactive	inactive		
C[C@H]1[C@H](C)CC[C@]2(C(=O)O[C@@H]3O[C@H](CO)[C@@H](O)[C@H](O)[C@H]3O)CC[C@]3(C(=O)O)C(=CCC4[C@@]5(C)CC[C@H](O[C@@H]6O[C@H](CO)[C@@H](O)[C@H](O)[C@H]6O)C(C)(C)C5CC[C@]43C)[C@H]12 (some centres undefined)			69.7% [at 9.25 µM]	96% [at 9.25 µM]
CC(C)c1cc2c(c(O)c1O)[C@@]13CCCC(C)(C)C1[C@@H](O)[C@@H]2OC3=O (some centres undefined)	4.53 µM (active)	10.1 µM (active)		
COC1=CC(=O)CC(C)C12Oc1cc(OC)cc(O)c1C2=O (centres undefined)	inactive	inactive		
Cc1cc(C(=O)Nc2nc3cccc(Cl)c3n2C2CCCCN(C(=O)/C=C/CN(C)C)C2)ccn1 (centres undefined)	5.17 µM (active)	8.2 µM (active)		
CC(C)O[C@@H]1O[C@H](CO)[C@@H](O)[C@H](O)[C@H]1O	inactive	inactive		
CC(=O)O[C@@]1(C)[C@@H]2CC(=C(C)C)C(=O)C[C@@]2(C)CC[C@H]1OC(=O)C1(C)OC1C (some centres undefined)	inactive	inactive		
CC(C)=CC/C=C(/C)[C@H]1CC[C@]2(C)[C@@H]1[C@H](O)CC1[C@@]3(C)CC[C@H](O)C(C)(C)[C@@H]3[C@@H](O[C@@H]3O[C@H](CO)[C@@H](O)[C@H](O)[C@H]3O[C@@H]3O[C@@H](C)[C@H](O)[C@@H](O)[C@H]3O)C[C@]12C (some centres undefined)	inactive	inactive		
C=C(C)C(O)COc1ccc(CC(=O)O)cc1 (centres undefined)	inactive	inactive		
Cc1cc(CNC(=O)c2cc(C(=O)NCc3ccc(F)c(C)c3)ncn2)ccc1F	inactive	inactive		
C#Cc1cccc(Nc2nc3cc(C(=O)O)ccc3c3cncnc23)c1	5.17 µM (active)	2.91 µM (active)		
COC(=O)[C@]12C(=O)C(C)=C(O)[C@@]1(C)C(C)=CC1[C@@]34CC[C@@H](OC(C)=O)C(C)(C)C3[C@H](C[C@]12C)OC4=O (some centres undefined)	inactive	inactive		
CC1CCC23COC(=O)C2=CC(O)CC3C1(C)CCC1=CC(O)OC1=O (centres undefined)	inactive	inactive		
Nc1ccc(-c2ccnc(NCCCNC(=O)c3c(Cl)cccc3Cl)n2)cc1	1.3 µM (active)	1.3 µM (active)		
C=C1CC2OC(=O)C(=C)C2C(OC(=O)/C(C)=C\C)CC2(C)OC1=CC2=O (centres undefined)	0.453 µM (active)	0.453 µM (active)		
CNc1nc(Cc2ccccc2)nc2c1CCNC[C@@H]2C	inactive	11.6 µM (active)		
CC(=O)NC(Cc1ccccc1)C(=O)NC(C(=O)O)C(C)C (centres undefined)	inactive	inactive		
CC(=O)OC[C@]12[C@H](OC(C)=O)C(=O)[C@@H]3[C@@H](OC(C)=O)[C@@]14O[C@@]3(C)COC(=O)c1cccnc1[C@@H](C)[C@H](C)C(=O)O[C@@H]([C@H](O)[C@@H]2OC(C)=O)[C@]4(C)O	inactive	inactive		
Cc1occc(=O)c1O[C@@H]1O[C@H](CO)[C@@H](O)[C@H](O)[C@H]1O	inactive	inactive		
COc1ccc(N(C(=O)Nc2c(C)cccc2C)c2cc(Nc3ccc(N4CCN(C)CC4)cc3)ncn2)c(OC)c1	2.31 µM (active)	3.66 µM (active)		
CC(C/C=C/C(C)(C)O)C1CCC(C)(O)C(O)C1 (centres undefined)	inactive	inactive		
N#CC1C(=O)Nc2scc(-c3ccc(-c4ccccc4O)cc3)c2C1=O (centres undefined)	inactive	inactive		
C[C@@H]1O[C@@H](OC[C@H]2O[C@@H](OCc3ccccc3)[C@H](O)[C@@H](O)[C@@H]2O)[C@H](O)[C@H](O)[C@H]1O	inactive	inactive		
C[C@@H]1O[C@@H](O[C@H]2[C@H](O[C@H]3[C@H](O[C@H]4CC[C@@]5(C)C(CC[C@]6(C)C5CC=C5[C@@H]7CC(C)(C)C[C@@H](O)[C@]7(C)CC[C@]56C)[C@@]4(C)CO)O[C@H](C(=O)O)[C@@H](O)[C@@H]3O)O[C@H](CO)[C@H](O)[C@@H]2O)[C@H](O)[C@H](O)[C@H]1O (some centres undefined)			74.1% [at 9.25 µM]	80.3% [at 9.25 µM]

SMILES	Potency [1]	Potency [2]	viability (% of control) [1]	viability, % of control [2]
O=C(NCCN1CCC(n2c(=O)[nH]c3ccccc32)CC1)c1cc2cc(F)ccc2[nH]1	18.4 µM (active)	18.4 µM (active)		
CC1[C@@H](O)[C@@H](O)C2[C@]3(C)C(C[C@H]4OC(=O)[C@H](O)[C@]1(O)[C@@]24C)C(C)(O)C[C@H](O)[C@H]3O (some centres undefined)	inactive	inactive		
CN[C@H](C(=O)N[C@H](C(=O)N(C)[C@H](/C=C(\C)C(=O)O)C(C)C)C(C)(C)C)C(C)(C)c1ccccc1	inactive	inactive		
O=C(/C=C/c1ccc(O)cc1)O[C@H]1[C@@H]2C=CO[C@@H](O[C@@H]3O[C@H](CO)[C@@H](O)[C@H](O)[C@H]3O)[C@@H]2[C@@]2(CO)O[C@@H]12	inactive	inactive		
COc1cc(CO)cc(OC)c1O[C@@H]1O[C@H](CO)[C@@H](O)[C@H](O)[C@H]1O	inactive	inactive		
CC(CO)C1CCC2(C)CC3C(CO)CC(O)C3C(C)(O)C/C=C/12 (centres undefined)	inactive	inactive		
CN1[C@@H]2CC[C@H]1CC(OC(=O)C(CO)c1ccccc1)C2 (some centres undefined)	inactive	inactive		
CC(C)CC1NC(=O)C(C(C)c2ccccc2)NC(=O)C(C(C)C)NC(=O)C(C)NC(=O)CCCNC(=O)C(Cc2c[nH]c3ccccc23)NC(=O)C(C)NC1=O (centres undefined)	inactive	inactive		
C=C(CCC1=C(C)[C@H]2[C@H](CC3[C@@H]4CC=C5C[C@@H](O)C[C@@H](O)[C@]5(C)C4[C@H](O)C[C@@]32C)O1)CO[C@@H]1O[C@H](CO)[C@@H](O)[C@H](O)[C@H]1O (some centres undefined)	0.611 µM (active)	0.485 µM (active)		
CCNC(=O)Nc1ccc(-c2nc3c(c(N4CCOC[C@H]4C)n2)CCN(C2COC2)C3)cc1	0.461 µM (active)	0.82 µM (active)		
C[C@@H]1O[C@@H](O[C@H]2[C@H](O[C@H]3[C@H](O[C@H]4CC[C@@]5(C)C(CC[C@]6(C)C5CC=C5[C@@H]7CC(C)(C)CC(=O)[C@]7(C)CC[C@]56C)[C@@]4(C)CO)O[C@H](C(=O)O)[C@@H](O)[C@@H]3O)O[C@H](CO)[C@H](O)[C@@H]2O)[C@H](O)[C@H](O)[C@H]1O (some centres undefined)			81.7% [at 9.25 µM]	68.7% [at 9.25 µM]
COc1cc2c(cc1O)CC(O)(CO)C(CO)C2c1ccc(OC2OC(CO)C(O)C(O)C2O)c(OC)c1 (centres undefined)	inactive	inactive		
CC1CC[C@]2(C(=O)O)CC[C@]3(C(=O)O)C(=CCC4[C@@]5(C)CC[C@H](OC6OC(C)C(O)C(OC7OC(CO)C(O)C(O)C7O)C6O)C(C)(C)C5CC[C@]43C)C2C1C (some centres undefined)	inactive	inactive		
CN(C)CCCn1cc(C2=C(c3c[nH]c4ccccc34)C(=O)NC2=O)c2ccccc21	0.0731 µM (active)	0.116 µM (active)		
C[C@@H]1O[C@@H](OC[C@H]2O[C@@H](Oc3cc(O)cc4c3C(=O)C(O)(Cc3ccc(O)cc3)O4)[C@H](O)[C@@H](O)[C@@H]2O)[C@H](O)[C@H](O)[C@H]1O (some centres undefined)	inactive	inactive		
COC(=O)C1=CO[C@@H](O[C@@H]2O[C@H](CO)[C@@H](O)[C@H](O)[C@H]2O)[C@@H]2[C@@H](C)[C@@H](OC(=O)/C=C/c3ccccc3)[C@@H](O)[C@H]12	inactive	inactive		
C[C@H](NC(=O)C(C)(C)Oc1ccc(C(F)(F)F)cn1)[C@@H](Cc1ccc(Cl)cc1)c1cccc(C#N)c1	13 µM (active)	9.2 µM (active)		
CC1(C)C2CCC1(C)C(OC(=O)C(O)(CC(=O)O)CC(=O)O)C2 (centres undefined)	inactive	inactive		
CCOC(CN1C(=O)[C@](CC(=O)Nc2ccc(C)cc2)(NC(=O)Nc2ccc(C)cc2)c2ccccc21)OCC	18.6 µM (active)	14.8 µM (active)		
Cc1c(-c2ccc(O)cc2)n(Cc2ccc(OCCN3CCCCCC3)cc2)c2ccc(O)cc12	18.8 µM (active) and 8.33 µM (active)	23.7 µM (active) and 9.34 µM (active)		
C[C@@H]1O[C@@H](O[C@H]2[C@H](O[C@H]3[C@H](O[C@H]4CC[C@@]5(C)C(CC[C@]6(C)C5CC=C5[C@@H]7CC(C)(C(=O)O)C[C@@H](O)[C@]7(C)CC[C@]56C)[C@@]4(C)CO)O[C@H](C(=O)O)[C@@H](O)[C@@H]3O)O[C@H](CO)[C@H](O)[C@@H]2O)[C@H](O)[C@H](O)[C@H]1O (some centres undefined)			58.7% [at 9.25 µM]	77.5% [at 9.25 µM]
CC1(C)CC[C@]2(C(=O)O[C@@H]3O[C@H](CO)[C@@H](O)[C@H](O)[C@H]3O)CC[C@]3(C)C(=CCC4[C@@]5(C)C[C@@H](O)[C@H](O)[C@](C)(C(=O)O)C5CC[C@]43C)C2C1O (some centres undefined)	inactive	inactive		
C=C1C[C@]23C[C@H]1CC[C@H]2C1=C[C@H]2OC(=O)[C@@](C)([C@H]1[C@@H]3C(=O)O)[C@H]2O	inactive	inactive		
COC(=O)C1=CO[C@@H](O[C@@H]2O[C@H](CO)[C@@H](O)[C@H](O)[C@H]2O)[C@@H]2[C@@H](C)[C@@H](O)C[C@H]12	inactive	inactive		
COC(=O)C1=COC(OC2OC(CO)C(O)C(O)C2O)C2C(C)C(OC(C)=O)C(OC(=O)c3ccccc3)C12 (centres undefined)	inactive	inactive		
COc1c(CCC(=O)O)cccc1O[C@@H]1O[C@H](CO)[C@@H](O)[C@H](O)[C@H]1O	inactive	inactive		

From PubChem BioAssay (NCATS)
